Structures can show the parent of a compound that is named as a salt. ± gives the standard deviation.
test system: Jurkat; assay: cell count relative to DMSO control (fraction of control); higher = more cells (less growth inhibition); details: 48 h

Question: Which cell count does the source give for O=C(O[C@H]1C[C@H]2CC[C@@H](C1)[N+]21CCCC1)C(O)(c1ccccc1)c1ccccc1 [Trospium Chloride] (concentration: 25 µM) here?
Answer: 0.982 ± 0.079

Question: How did the cell count turn out when C=CCN1CC[C@]23c4c5ccc(O)c4O[C@H]2C(=O)CC[C@@]3(O)[C@H]1C5 [Naloxone·HCl] (concentration: 25 µM) was run?
Answer: 0.96 ± 0.071

Question: With C[C@]12CC[C@@H]3c4ccc(OC(=O)N(CCCl)CCCl)cc4CC[C@H]3[C@@H]1CC[C@@H]2OP(=O)(O)O [Estramustine Phosphate·Na] (concentration: 25 µM) as the molecule, how does the cell count read?
Answer: 0.781 ± 0.051

Question: For CC(NC(C)(C)C)C(=O)c1cccc(Cl)c1 (stereo unspecified) [Bupropion] (concentration: 25 µM), which cell count is on record?
Answer: 0.696 ± 0.15

Question: For O=C(O)CCCc1ccc(N(CCCl)CCCl)cc1 [Chlorambucil] (concentration: 250 nM), which cell count is on record?
Answer: 0.352 ± 0.089

Question: With CN1C(=O)C(O)N=C(c2ccccc2)c2cc(Cl)ccc21 (stereo unspecified) [Temazepam] (concentration: 25 µM) as the molecule, how does the cell count read?
Answer: 0.916 ± 0.032

Question: With C=CCN1C[C@H](C(=O)N(CCCN(C)C)C(=O)NCC)C[C@@H]2c3cccc4[nH]cc(c34)C[C@H]21 [Cabergoline] (concentration: 25 µM) as the molecule, how does the cell count read?
Answer: 0.234 ± 0.08

Question: O=P1(NCCCl)OCCCN1CCCl (stereo unspecified) [Ifosfamide] (concentration: 25 µM) was tested. Which cell count did it give?
Answer: 0.372 ± 0.12

Question: For CN(C)[C@@H]1C(=O)C(C(N)=O)=C(O)[C@@]2(O)C(=O)C3=C(O)c4c(O)cccc4[C@@](C)(O)[C@H]3[C@H](O)[C@@H]12 [Oxytetracycline·HCl] (concentration: 25 µM), which cell count is on record?
Answer: 0.884 ± 0.1

Question: Which cell count does the source give for Cc1nnc2n1-c1ccc(Cl)cc1C(c1ccccc1Cl)=NC2 [Triazolam] (concentration: 25 µM) here?
Answer: 0.992 ± 0.11

Question: CC(C)C[C@H](CN)CC(=O)O [Pregabalin] (concentration: 25 µM) was tested. Which cell count did it give?
Answer: 0.592 ± 0.12

Question: With CC1(C)C(C=C(Cl)Cl)C1C(=O)OCc1cccc(Oc2ccccc2)c1 (stereo unspecified) [Permethrin] (concentration: 25 µM) as the molecule, how does the cell count read?
Answer: 1.05 ± 0.08

Question: Cl[C@H]1[C@H](Cl)[C@@H](Cl)[C@@H](Cl)[C@H](Cl)[C@H]1Cl [Lindane] (concentration: 25 µM) was tested. Which cell count did it give?
Answer: 0.667 ± 0.091

Question: How did the cell count turn out when O=C1CN=C(c2ccccc2Cl)c2cc([N+](=O)[O-])ccc2N1 [Clonazepam] (concentration: 25 µM) was run?
Answer: 0.659 ± 0.12

Question: CN(C)[C@@H]1C(=O)C(C(N)=O)=C(O)[C@@]2(O)C(=O)C3=C(O)c4c(O)cccc4[C@@](C)(O)[C@H]3C[C@@H]12 [Tetracycline] (concentration: 25 µM) was tested. Which cell count did it give?
Answer: 0.556 ± 0.046

Question: With CC(=O)O[C@H]1C[C@@H]2CC[C@@H]3[C@H](CC[C@@]4(C)[C@H]3C[C@H]([N+]3(C)CCCCC3)[C@@H]4OC(C)=O)[C@@]2(C)C[C@@H]1[N+]1(C)CCCCC1 [Pancuronium·2Br] (concentration: 25 µM) as the molecule, how does the cell count read?
Answer: 1.12 ± 0.09

Question: With C=C1C[C@@H]2[C@H](CC[C@]3(C)C(=O)CC[C@@H]23)[C@@]2(C)C=CC(=O)C=C12 [Exemestane] (concentration: 25 µM) as the molecule, how does the cell count read?
Answer: 0.422 ± 0.12

Question: For C#CCN(C)[C@H](C)Cc1ccccc1 [Selegiline·HCl] (concentration: 25 µM), which cell count is on record?
Answer: 0.711 ± 0.098

Question: How did the cell count turn out when CCOC(=O)c1cncn1[C@H](C)c1ccccc1 [Etomidate] (concentration: 25 µM) was run?
Answer: 0.854 ± 0.055

Question: CCCC(C)(COC(N)=O)COC(N)=O [Meprobamate (Schedule Iv)] (concentration: 25 µM) was tested. Which cell count did it give?
Answer: 0.941 ± 0.069

Question: CN1[C@@H]2C[C@@H](OC(=O)[C@H](CO)c3ccccc3)C[C@H]1[C@@H]1O[C@@H]12 [Scopolamine·HBr] (concentration: 25 µM) was tested. Which cell count did it give?
Answer: 0.608 ± 0.1

Question: Which cell count does the source give for CN(C)C(=O)Oc1ccc[n+](C)c1 [Pyridostigmine Bromide] (concentration: 25 µM) here?
Answer: 0.651 ± 0.11

Question: Which cell count does the source give for Nc1ccncc1 [Dalfampridine (4-Aminopyridine)] (concentration: 25 µM) here?
Answer: 0.646 ± 0.16

Question: For COc1cc([C@@H]2c3cc4c(cc3[C@H](O)[C@H]3COC(=O)[C@H]23)OCO4)cc(OC)c1OC [Podofilox] (concentration: 25 nM), which cell count is on record?
Answer: 0.0355 ± 0.018

Question: How did the cell count turn out when CCCCCCC(=O)O[C@H]1CC[C@H]2[C@@H]3CCC4=CC(=O)CC[C@]4(C)[C@H]3CC[C@]12C [Testosterone Enanthate] (concentration: 25 µM) was run?
Answer: 0.703 ± 0.12

Question: With O=C1CC[C@@]2(O)[C@H]3Cc4ccc(O)c5c4[C@@]2(CCN3CC2CC2)[C@H]1O5 [Naltrexone·HCl] (concentration: 2.5 µM) as the molecule, how does the cell count read?
Answer: 0.399 ± 0.091

Source: the supplement of paper PMC4709259
